We go through 40 compounds from PubChem BioAssay AID743366 (National Center for Advancing Translational Sciences (NCATS), 2014).

A short description of this assay: qHTS profiling of inhibitors of Plasmodium falciparum (HB3) proliferation (acoustic dispense). The conditions noted are these: P. falciparum HB3 in erythrocytes, SYBR Green, 72 h; at 49.8 µM (top of the series) unless noted. The text has this: Plasmodium falciparum is a virulent malarial parasite that kills 1-2 million people worldwide each year. Transmitted by mosquitoes, the sporozoite form of the parasite enters the blood stream to infect hepatocytes, where they become merozoites that infect red blood cells (erythrocytes). Within erythrocytes, merozoites begin a […] cycle of growth and division, after which the parasite is released to infect new red blood cells. Gametocytes, which form within erythrocytes as well, circulate in the bloodstream and are ingested by the mosquito, thereby completing the life cycle. To profile malarial isolates for differential chemical responses and to identify inhibitors of malarial growth, an assay that measures P. falciparum growth and replication within erythrocytes was employed. This assay uses a DNA binding fluorescent dye (SYBR Green) to detect parasite DNA following cell lysis. Because mature erythrocytes lack DNA, only Plasmodium-derived DNA is detected.
The SYBR Green viability assay was adapted from a method described previously (Plouffe et al., 2008). For screening 3 ul culture medium was dispensed into 1536 well black clear bottom plates (Aurora Biotechnologies) using a Multidrop Combi (Thermo Fisher Scientific Inc.), 23 nL of compounds in DMSO were added by an acoustic dispenser (EDC Biosystems), and 5 ul of erythrocytes infected with P. falciparum (0.3% parasitemia, 2.5% hematocrit final concentration) were added. The plates were incubated at 37 C in a humidified incubator in 5% CO2 for 72 h, and 2 ul lysis buffer (20 mM Tris HCl, 10 mM EDTA, 0.16% saponin, 1.6% triton X, 10X SYBR Green I supplied as 10,000X […] by Invitrogen) was added to each well. The plates were mixed for 25 sec with gentle shaking and incubated overnight at room temperature in the dark. The following morning, fluorescence intensity at 485(14) nm excitation and 535(25) nm emission wavelengths was measured on an EnVision (Perkin Elmer) plate reader. Plate reads were normalized relative to the control inhibitor (0.29 uM artemisinin) and vehicle (DMSO) wells present on each plate and then corrected by an algorithm using vehicle-only control plates at the beginning and end of the compound plate stack.
For orientation: Quantitative high-throughput screening tests each substance at several concentrations.
As to `C=CCNc1c(O)cc2c(O)c1C[C@@H](C)C[C@H](OC)[C@@H](O)[C@@H](C)C=C(C)[C@H](OC(N)=O)[C@@H](OC)C=CC=C(C)C(=O)N2`, the activity (normalised, proliferation) is -1.74%.

In the case of `C=CCNC1=C2C[C@@H](C)C[C@H](OC)[C@@H](O)[C@@H](C)C=C(C)[C@H](OC(N)=O)[C@@H](OC)C=CC=C(C)C(=O)NC(=CC1=O)C2=O`, the activity (normalised, proliferation) is -2.45%.

In the case of `Cn1cc(C2=C(c3c4n(c5ccccc35)CCC(CN)C4)C(=O)NC2=O)c2ccccc21` (stereo not given), the activity (normalised, proliferation) is -0.862%.

Take `Cc1nc2cnc3ccc(C#Cc4cccnc4)cc3c2n1-c1ccc(C(C)(C)C#N)cc1`: the activity (normalised, proliferation) amounted to 1.13%.

Take `Nc1ccc(-c2ccc3ncc4ccc(=O)n(-c5cccc(C(F)(F)F)c5)c4c3c2)cn1`: the activity (normalised, proliferation) is -1.37%.

With `CC[C@@]1(O)C[C@H](O[C@H]2C[C@H](N(C)C)[C@H](O[C@H]3C[C@H](O)[C@H](O[C@H]4CCC(=O)[C@H](C)O4)[C@H](C)O3)[C@H](C)O2)c2c(cc3c(c2O)C(=O)c2c(O)cccc2C3=O)[C@@H]1C(=O)OC`, the activity (normalised, proliferation) is -2.68%.

Turning to `CN(C)c1ccc2nc3ccc(=[N+](C)C)cc-3sc2c1`, the activity (normalised, proliferation) was found to be 19.1%.

For the compound `CC(Sc1nc2ccccc2[nH]1)C(=O)NN=Cc1cc(Br)ccc1O` (stereo not given), the activity (normalised, proliferation) is -0.944% [at 4.15 µM].

In the case of `COc1cc(C)c2c(Oc3cccc(C(F)(F)F)c3)c(OC)cc(NCCCC(C)N)c2n1` (stereo not given), the activity (normalised, proliferation) is -2.19%.

Turning to `CCCC[C@@H]1C[C@@H](C(=O)NC([C@H](C)Cl)[C@H]2O[C@H](S)[C@H](O)[C@@H](O)[C@@H]2O)N(C)C1` (stereo not given in full), the activity (normalised, proliferation) turned out to be 3.44%.

Take `CCC(C=C[C@@H]1OC(=O)C=C[C@H]1C)=C[C@H](C)CC=CC(C)=C[C@@H](C)C(=O)[C@@H](C)[C@H](O)[C@@H](C)CC(C)=CC(=O)O`: the activity (normalised, proliferation) was determined as 105% [at 1.88 µM].

As to `CC(C=CC(=O)NO)=C[C@@H](C)C(=O)c1ccc(N(C)C)cc1`, the activity (normalised, proliferation) was -0.304%.

Turning to `COC(=O)c1ccc2c(C(=Nc3ccc(N(C)C(=O)CN4CCN(C)CC4)cc3)c3ccccc3)c(O)[nH]c2c1`, the activity (normalised, proliferation) turned out to be 35.3%.

Turning to `CO[C@H]1C=CC=C(C)C(=O)NC2=CC(=O)C(NCCN(C)C)=C(C[C@@H](C)C[C@H](OC)[C@@H](O)[C@@H](C)C=C(C)[C@@H]1OC(N)=O)C2=O`, the activity (normalised, proliferation) was -0.262%.

Regarding `CO[C@H]1O[C@@H]2O[C@@]3(C)CC[C@@H]4[C@@H](C)CC[C@@H]([C@H]1C)[C@@]24OO3`, the activity (normalised, proliferation) was -0.929%.

In the case of `COc1ccc(-c2nc(N3CCOCC3)c3sc(CN(C)c4ncc(C(=O)NO)cn4)cc3n2)cn1`, the activity (normalised, proliferation) is -1.14%.

Turning to `COc1ccc(-c2cc3c(C)nc(N)nc3n(C3CCC(OCCO)CC3)c2=O)cn1` (stereo not given), the activity (normalised, proliferation) is -1.37%.

For the compound `Cc1[nH]c2ccccc2c1CCNCc1ccc(C=CC(=O)NO)cc1`, the activity (normalised, proliferation) is -2.24%.

For the compound `CCC[C@H](Nc1nc(-c2ccc(NC(=O)NCC)c(OC)c2)ncc1C)c1cccnc1`, the activity (normalised, proliferation) is -0.168%.

As for `CC(C)Oc1cc(Nc2nc(N[C@@H](C)c3ccc(F)cn3)ncc2Cl)[nH]n1`, the activity (normalised, proliferation) was determined as 2.89%.

As for `C[C@@H](Oc1ccc2[nH]nc(C=Cc3cnn(CCO)c3)c2c1)c1c(Cl)cncc1Cl`, the activity (normalised, proliferation) was 1.95%.

In the case of `CCN(CC)CCNC(=O)c1c(C)[nH]c(C=C2C(=O)Nc3ccc(F)cc32)c1C`, the activity (normalised, proliferation) was 0.208% [at 100 µM].

In the case of `CN(Cc1cnc2nc(N)nc(N)c2n1)c1ccc(C(=O)N[C@@H](CCC(=O)O)C(=O)O)cc1`, the activity (normalised, proliferation) came out at 0.621%.

Turning to `CCc1cc(Nc2nccc(-c3c(-c4ccc(OC)c(C(=O)Nc5c(F)cccc5F)c4)nc4ccccn34)n2)c(OC)cc1N1CCC(N2CCN(S(C)(=O)=O)CC2)CC1`, the activity (normalised, proliferation) stood at 0.0178%.

Take `O[C@H](c1cc(C(F)(F)F)nc2c(C(F)(F)F)cccc12)[C@H]1CCCCN1`: the activity (normalised, proliferation) turned out to be 3.25% [at 23.2 µM].

For `CC(C)C[C@H](NC(=O)[C@H](CCc1ccccc1)NC(=O)CN1CCOCC1)C(=O)N[C@@H](Cc1ccccc1)C(=O)N[C@@H](CC(C)C)C(=O)[C@@]1(C)CO1`, the activity (normalised, proliferation) came to 0.732%.

For `C#Cc1cccc(Nc2ncnc3cc(OC)c(OCCCCCCC(=O)NO)cc23)c1`, the activity (normalised, proliferation) is -0.996%.

In the case of `Nc1cccc(-c2csc(NC(=O)CCCCCCC(=O)NO)n2)c1`, the activity (normalised, proliferation) is -0.958%.

Take `C=C[C@@H]1CN2CCC1C[C@@H]2C(O)c1ccnc2ccc(OC)cc12` (stereo not given in full): the activity (normalised, proliferation) was 1.73%.

In the case of `CCn1nnc2c(N3CCOCC3)nc(-c3ccc(NC(=O)Nc4ccc(C(=O)N5CCN(C)CC5)cc4)cc3)nc21`, the activity (normalised, proliferation) is 4.68%.

As to `Cc1cnc(Nc2ccc(CN3CCOCC3)cc2)nc1Nc1cccc(S(=O)(=O)NC(C)(C)C)c1`, the activity (normalised, proliferation) was found to be 0.609%.

In the case of `C[C@H]1c2cccc(O)c2C(O)=C2C(=O)[C@]3(O)C(O)=C(C(N)=O)C(=O)[C@@H](N(C)C)[C@@H]3[C@@H](O)[C@@H]21`, the activity (normalised, proliferation) is 2.34%.

Take `COC1=C2C[C@@H](C)C[C@H](OC)[C@@H](O)[C@@H](C)C=C(C)[C@H](OC(N)=O)[C@@H](OC)C=CC=C(C)C(=O)NC(=CC1=O)C2=O`: the activity (normalised, proliferation) was -2.24%.

Take `CCCCCCCCCCOc1cc2c(=O)c(C(=O)OCC)c[nH]c2cc1OCC`: the activity (normalised, proliferation) was -0.332%.

Consider `CN([C@@H](Cc1ccc(OS(=O)(=O)c2cccc3cnccc23)cc1)C(=O)N1CCN(c2ccccc2)CC1)S(=O)(=O)c1cccc2cnccc12`, for which the activity (normalised, proliferation) worked out at 0.0465%.

`COc1cc(NC(C)CCCN)c2ncccc2c1` (stereo not given): the activity (normalised, proliferation) came out at 0.241%.

`CC(=NNC(=S)N1CCC1)c1ccccn1`: the activity (normalised, proliferation) is -0.583%.

Take `COc1ncnc(NS(=O)(=O)c2ccc(N)cc2)c1OC`: the activity (normalised, proliferation) is 102%.

Regarding `CC[C@H]1OC(=O)[C@H](C)[C@@H](O[C@H]2C[C@@](C)(OC)[C@@H](O)[C@H](C)O2)[C@H](C)[C@@H](O[C@@H]2O[C@H](C)C[C@H](N(C)C)[C@@H]2O)[C@](C)(O)C[C@@H](C)CN(C)[C@H](C)[C@@H](O)[C@]1(C)O`, the activity (normalised, proliferation) is -0.367%.

In the case of `CN[C@@H](C)C(=O)N[C@H]1CCCC[C@H]2CC[C@@H](C(=O)N[C@@H](c3ccccc3)c3cn(CCCCc4ccc(CCCCn5cc([C@@H](NC(=O)[C@@H]6CC[C@@H]7CCCC[C@H](NC(=O)[C@H](C)NC)C(=O)N76)c6ccccc6)nn5)cc4)nn3)N2C1=O`, the activity (normalised, proliferation) was 0.411%.
